TRHR agonist: agonists of human TRH receptor | activation, % at 2 µM | TRHR cells, calcium flux fluo-8, FDSS agonist mode | 360,000 compounds, 0.18% hits; also: 0% is about no effect
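Fluo-8-loaded TRHR cells; 10 s baseline, compound added, kinetic Ca2+ fluorescence read 1/s, agonist mode.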
TRHR enhancer: TRH receptor (human) allosteric enhancement; P34981; enhancement, % at 2 µM; 360,000 compounds, 0.66% hits; TRHR cells, fluo-8 calcium fluorescence, EC20 TRH enhancement; in the data active = enhancement above about 30%; also: 0% is about no effect
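TRHR-expressing cells loaded with fluo-8 calcium dye were read kinetically (ex 480/em 530) during compound addition, then stimulated with an EC20 of TRH (10 nM final). Enhancement of the Gq-mediated intracellular calcium response was scored.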
GRP78 ERSR act: ER stress response induction in glioma; U87-MG GRP78 promoter luciferase reporter, 16 h; 420,000 compounds, 0.02% hits; Potency, µM, for inactives: at the highest dose activation, most hits filed as activators; active = well fitted activation curve with a large enough effect; also: potency is read from the fitted curve at half-maximal effect; series mostly up to about 76 µM; % of control where 0% means no effect; nearly all actives have a fitted effect of over 35% in size
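Stably transfected U87-MG glioma cells carrying a GRP78-based luciferase sensor; 16 h compound incubation. Luminescence end-point read 10 min after Bright-Glo addition at room temperature.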
D1 potentiator: potentiators of human D1 dopamine receptor; P21728; AID 504651; HEK293 TREx D1 cells, calcium flux, dopamine EC20 potentiation; potentiation, % at 10 µM; 360,000 compounds, 0.036% hits; in the data active = potentiation above about 30%; also: 0% is about no effect
Target sequence (P21728 whole entry, looked up): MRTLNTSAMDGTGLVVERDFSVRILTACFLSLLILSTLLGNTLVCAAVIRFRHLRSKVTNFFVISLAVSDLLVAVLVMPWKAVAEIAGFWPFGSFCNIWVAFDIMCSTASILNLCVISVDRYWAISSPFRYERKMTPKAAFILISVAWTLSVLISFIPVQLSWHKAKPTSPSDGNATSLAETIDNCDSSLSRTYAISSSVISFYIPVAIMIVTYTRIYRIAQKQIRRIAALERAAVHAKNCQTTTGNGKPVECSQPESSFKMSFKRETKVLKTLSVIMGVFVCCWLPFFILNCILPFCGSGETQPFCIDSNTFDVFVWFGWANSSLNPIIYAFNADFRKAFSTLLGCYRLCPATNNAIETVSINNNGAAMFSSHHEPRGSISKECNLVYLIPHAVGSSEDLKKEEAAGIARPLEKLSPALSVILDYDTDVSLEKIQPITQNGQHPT
D1 antagonist: antagonists of human D1 dopamine receptor. HEK293 TREx D1 cells, calcium flux, dopamine EC80; stronger effect = lower value. activity change, negative = inhibition, % at 10 µM. 360,000 compounds, 3.2% hits. AID 504652; in the data active = activity change below about -30%; also: % is scaled to controls: 0 for no effect and ±100 for the full control effect
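Antagonism measured as reduced calcium response to an EC80 dopamine addition following 180 s compound pre-read; cells were inducible HEK293 Trex D1 plated overnight at 30 C, read kinetically at 1 cycle/sec.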
D1 agonist: agonists of human D1 dopamine receptor; AID 504660; HEK293 T-REx D1 cells, calcium flux, agonist mode; 360,000 compounds, 1% hits; activation, % at 2 µM; also: 0% is about no effect
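Tetracycline-induced HEK293 TREx D1 cells, force-coupled to calcium signalling, were dye-loaded with a no-wash calcium kit. Compound was pin-added after a 10 s baseline. Fluorescence was read kinetically at 1 cycle/s for 180 s, with calcium rises flagged as agonism.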
The depositor's hits bear a star; u = inconclusive; x = no result shown. A selection: hits, their analogues and other compounds. The true share with any hit is near 4%. Rule as the data show it, unless noted: active = activation above about 30%; inactive = the rest.

SMILES	TRHR agonist	TRHR enhancer	GRP78 ERSR act	D1 potentiator	D1 antagonist	D1 agonist
CCN(CC)c1ccc2cc(C(=O)Nc3ccccn3)c(=O)oc2c1	37*	-8	-5%	2	-6	30
C(CCN1CCOCC1)CN1CCOCC1	x	x	4%	x	x	x
Cc1ccc(O)c(-c2[nH]ncc2C(=O)c2ccc(Br)cc2)c1	-1	8	-4%	7	-4	5
CO[C@H]1COC(=O)[C@@H](C)COC(=O)[C@@H](Cc2ccccc2)NC(=O)C/C=C\[C@H]1C	x	x	-4%	x	x	x
O=C(NCCCNC(=O)c1cc(Cl)ccc1Cl)c1ccccn1	-1	-1	2%	-9	3	2
CCN(CC)c1ccc([N+](=O)[O-])cc1C(=O)N1CCOCC1	0	-8	1%	11	2	2
O=C(c1ccccc1)N1N=C(C(F)(F)F)CC1(O)c1ccccc1 (configuration not stated)	-2	38*	0%	1	-14	3
COc1ccccc1-c1noc(-c2ccc(NC3CCCC3)c([N+](=O)[O-])c2)n1	0	11	1%	-2	-40*	1
COCCCNc1ncnc2sc(C(=O)N3CCCCC3)c(C)c12	x	x	-5%	x	x	x
Cc1ccccc1-c1noc(-c2ccccc2OCC(=O)Nc2ccccc2[N+](=O)[O-])n1	0	-5	-2%	0	-63*	-1
C/C(=N\NC(=O)c1nnn(-c2nonc2N)c1CN(C)c1ccccc1)c1ccc(O)cc1	0	1	-3%	-3	-7	5
CCc1nc(SCC#N)c(C#N)cc1C	0	-1	x	-5	-34*	0
Cn1c(=O)c2c(nc(Br)n2Cc2nnc(N)s2)n(C)c1=O	-1	-1	-1%	5	-5	2
OCCC1CN(Cc2ccccc2-c2ccco2)CCN1C1CCCC1 (configuration not stated)	0	-11	-4%	4	8	4
Cc1ccc(Cl)cc1NC(=O)C1C2CCC(O2)C1C(=O)O (configuration not stated)	0	-2	-1%	-1	-35*	-1
CC1CCN(S(=O)(=O)c2ccc(C(=O)N3CCCC(C(F)(F)F)C3)cc2)CC1 (configuration not stated)	0	4	-1%	-1	-33*	8
O=C(NCc1ccncc1)c1nc(-c2ccc(C(F)(F)F)cc2)no1	0	-1	-3%	-10	-39*	8
COC(Cn1c2c(c3cc(C)ccc31)CCCC2NCc1ccccc1)OC (configuration not stated)	-1	4	-7%	7	1	0
CCC(C)(C)NC(=O)C(c1ccc(C)cc1)N(Cc1cccnc1)C(=O)c1csnn1 (configuration not stated)	0	4	-5%	-25	-63*	-1
COc1cc(SC)ccc1C(=O)OCC(=O)NCC(C)C	0	7	-1%	0	0	-4
C/C(=N\NC(=O)c1cc(-c2cccc(OC(C)C)c2)nc2ccccc12)c1cccnc1	1	-7	-4%	-10	-43*	2
CN(Cc1ccccc1)C(=O)CSc1nc2ccccc2c(=O)n1Cc1ccco1	0	-4	-2%	-1	-5	4
CN(C)S(=O)(=O)c1cccc(NC(=S)N/N=C/c2cccc(O)c2)c1	0	-3	3%	-8	4	1
O=C(Nc1cccnc1)c1ccc(-c2ccccc2)cc1	0	1	6%	-9	-30*	5
Cc1nc(SCCOc2ccc(F)cc2)c2ccccc2n1	0	2	6%	-11	3	34*
SMILES	TRHR agonist	TRHR enhancer	GRP78 ERSR act	D1 potentiator	D1 antagonist	D1 agonist
CC1(C)SC(=S)N(/N=C/c2ccccc2)C1N(O)C(=O)Nc1ccc([N+](=O)[O-])cc1 (configuration not stated)	0	8	11%	-3	-37*	19
CCCNC(=O)Cn1c(=O)/c(=C\c2ccc(-c3ccc([N+](=O)[O-])cc3)o2)s/c1=C\C(=O)C(C)(C)C	98*	-21	-1%	-7	-83*	283*
COc1ccc(C)cc1NC(=O)COC(=O)c1ccc(OCc2ccc(Cl)cc2Cl)c(OC)c1	0	-10	-5%	-3	-50*	1
OCCN1CCN(Cc2ccc3c(c2)CN(Cc2cccn2-c2ccccn2)CCO3)CC1	x	x	-3%	x	x	x
O=C1[C@@H]2[C@H]3[C@H](O)[C@H](O)C/C(=N/OC[C@@H](O)COCc4ccco4)[C@H]3CC[C@H]2C(=O)N1c1ccc(F)cc1F	x	x	-2%	x	x	x
CN(c1ccc(C(=O)Nc2ccc3c(c2)OCO3)cc1)S(C)(=O)=O	1	0	1%	-4	2	2
COc1ccc(N2C(=O)[C@@H]3C[C@H]2CN3Cc2ccc3nccnc3c2)cc1Cl	x	x	-2%	x	x	x
COc1ccc(C(=O)NCCn2cc(SC(C)c3ccccc3)c3ccccc32)cc1OC (configuration not stated)	3	16	-3%	-2	-5	0
Cc1cc(C)nc(CCNC(=O)c2cc(COc3ccc(F)cc3Cl)on2)n1	-2	2	1%	-4	3	6
O=S1(=O)CCO[C@H]2CCCC[C@@H]2N1Cc1ccc(Cl)cc1	x	x	1%	x	x	x
Cc1ccc(-c2c(C(=O)N3CCN(c4cccc(C)c4)C(C)C3)oc(=O)c3ccccc23)cc1 (configuration not stated)	0	4	-3%	-3	-37*	-1
CCOc1ccccc1N1CCN(S(=O)(=O)CC)CC1	0	-1	0%	9	-3	0
COc1ccccc1N1CCN(CCCn2c(=S)[nH]c3ccccc3c2=O)CC1	-1	4	-7%	-8	-88*	0
CC(=O)N1CCN(C(=O)c2cc(C)nc3ccccc23)CC1	0	-4	-6%	0	11	2
Cc1nn(-c2ccccc2)c2nc(N)c(C#N)c(-c3ccc(O)c(O)c3)c12	0	-10	-5%	-4	-8	1
COc1cc(C(=O)NCCOc2ccc(F)cc2)c(Br)c(OC)c1OC	-4	7	-3%	4	-55*	1
CC1CCCCC1NC(=O)/C(C#N)=C/c1ccc2c(c1)OCCO2 (configuration not stated)	0	11	u	-6	21	5
CCCCN1CCCC1CNC(=O)c1cc(C#N)c2ccccc2c1OC (configuration not stated)	0	-2	x	-4	-41*	4
CCN1CCN(C(=S)Nc2ccc3nc4n(c(=O)c3c2)CCCCC4)CC1	0	0	2%	-4	-2	36*
CCN1CCN(Cc2c(O)ccc3c2O/C(=C\C=C\c2ccccc2OC)C3=O)CC1	33*	-5	5%	1	3	112*
Cc1ccnc2c(Cl)c(Cl)ccc12	x	x	-3%	x	x	x
CN1CCC(OC2c3ccccc3CCc3ccccc32)CC1	x	x	-4%	x	x	x

Assay outcomes deposited in PubChem BioAssay by National Center for Advancing Translational Sciences (NCATS).
